Measured values reported in PubChem BioAssay (NCATS).
Results filed as inconclusive are left out. Where a call stands in place of a potency, no number is given. Active and inactive are the calls of the source. Calls follow the shape of the dose curve; as a rule, active = well fitted inhibition curve with a large enough effect; inconclusive = small, poorly fitted or top-dose-only effect; inactive = flat fitted curve, though single readings scatter.

Target: Ubiquitin carboxyl-terminal hydrolase 1 (Homo sapiens) (UniProt O94782)
Sequence (O94782 whole entry, looked up): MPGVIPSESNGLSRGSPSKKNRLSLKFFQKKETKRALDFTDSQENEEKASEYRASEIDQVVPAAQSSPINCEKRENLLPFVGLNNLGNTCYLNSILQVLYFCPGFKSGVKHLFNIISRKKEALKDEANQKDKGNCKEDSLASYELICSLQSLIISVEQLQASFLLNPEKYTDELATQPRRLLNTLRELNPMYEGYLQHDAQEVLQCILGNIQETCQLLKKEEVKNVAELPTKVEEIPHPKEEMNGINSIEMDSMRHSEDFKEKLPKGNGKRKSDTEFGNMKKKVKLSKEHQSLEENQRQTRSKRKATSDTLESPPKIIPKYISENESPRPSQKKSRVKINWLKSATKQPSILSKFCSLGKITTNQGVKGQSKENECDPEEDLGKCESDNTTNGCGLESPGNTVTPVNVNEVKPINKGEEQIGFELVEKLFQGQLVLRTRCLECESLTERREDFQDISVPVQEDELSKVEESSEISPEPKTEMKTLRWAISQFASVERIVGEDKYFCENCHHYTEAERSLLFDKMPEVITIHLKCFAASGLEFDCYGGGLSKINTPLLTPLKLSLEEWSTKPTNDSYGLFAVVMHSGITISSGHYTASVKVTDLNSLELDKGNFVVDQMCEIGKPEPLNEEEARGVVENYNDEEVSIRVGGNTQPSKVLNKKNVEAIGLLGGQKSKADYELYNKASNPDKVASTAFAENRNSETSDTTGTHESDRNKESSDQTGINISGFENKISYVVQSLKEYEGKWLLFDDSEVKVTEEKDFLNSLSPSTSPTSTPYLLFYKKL
Assay: Inhibitors of USP1/UAF1: Pilot qHTS (AID 504865);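 also: rhodamine fluorescence freed from ubiquitin-rhodamine substrate followed over time; top concentration of the series differs between compounds; nearly all actives have a fitted effect of over 35% in size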
Conditions: purified USP1/UAF1, Ub-rhodamine cleavage fluorescence; series mostly up to 114 µM
Summary of the method: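 Kinetic fluorescence assay: 1nM USP1/UAF1, 15 min compound preincubation, then 150nM Ub-Rho; 480/540 nm.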

Row | Structure (SMILES) | Potency
1 | C[C@H](N)Cc1ccccc1 | inactive
2 | C[C@]12C=CC(=O)C=C1CC[C@@H]1C2CC[C@]2(C)OC(=O)CCC12 (some centres not stated) | inactive
3 | OCC(O)[C@H]1O[C@@H]2O[C@H](C(Cl)(Cl)Cl)O[C@@H]2[C@H]1O (some centres not stated) | inactive
4 | CC1(C)[C@@H](C=C(Cl)Cl)[C@@H]1C(=O)OCc1c(F)c(F)cc(F)c1F | inactive
5 | Nc1nc(/C(=C/CC(=O)O)C(=O)NC2C(=O)N3C(C(=O)O)=CCSC23)cs1 (configuration not stated) | inactive
6 | CC1(C)S[C@@H]2[C@H](N)C(=O)N2C1C(=O)O (some centres not stated) | inactive
7 | C=C1Nc2ccccc2C(=O)N1c1ccccc1C | inactive
8 | CC1OC(O[C@H]2C[C@@H](O)[C@]3(CO)[C@@H]4C(CC[C@]3(O)C2)[C@@]2(O)CC[C@H](C3=CC(=O)OC3)[C@@]2(C)C[C@H]4O)C(O)C(O)C1O (some centres not stated) | inactive
9 | O=[N+]([O-])OC1CO[C@H]2C(O[N+](=O)[O-])COC12 (some centres not stated) | inactive
10 | CCOC(=O)/C=C(C)/C=C/CC(C)CCCC(C)C (configuration not stated) | inactive
11 | [S]=[Sb][S][Sb]=[S] | inactive
12 | CN1C2CCC1C(C(=O)O)C(OC(=O)c1ccccc1)C2 (configuration not stated) | inactive
13 | C[C@@H]1CC[C@H]2[C@@H](C)C(=O)O[C@@H]3OC4(C)CC[C@@H]1C32OO4 (some centres not stated) | inactive
14 | Cc1ccc2c(c1)[C@@H]1CN(C)CC[C@H]1N2 | inactive
15 | Nc1nc(O)c(-c2ccccc2)o1 | inactive
16 | C=CC[N+]1(C)CCC23c4c5ccc(O)c4O[C@H]2C(=O)CC[C@@]3(O)C1C5 (some centres not stated) | inactive
17 | OC[C@@H](O)[C@H]1O[C@@H]2OC(C(Cl)(Cl)Cl)O[C@H]2[C@H]1O (some centres not stated) | inactive
